Values joined by “and” are separate entries in the source; they are usually repeats but may differ in a detail not shown here. Equal entries are not always repeated. Out of some 5,500 compounds screened, about 2,000 (36%) were called active. Not shown: some 18% with an inconclusive outcome. Rule as the data show it: active = normalized growth mostly below about 0.91 (no sharp cut-off); inconclusive = no clear call, values can overlap the other calls; inactive = mostly above about 0.92. The list shows a part of the results.
Test: chemical genetic growth profiling, strain panel (AID 1159580);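 also: tested at 20 µM; growth read once vehicle control cultures reached saturation at 30 °C; 1 = growth at the plate median or of vehicle wells; lower values mean less growth of the strain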
Conditions: S. cerevisiae deletion strains, growth OD

Measured: normalized growth

COc1c2c(cc3occ(-c4ccc5c(c4)OCO5)c(=O)c13)OC(C)(C)C=C2
active: locus YDR392W, strain spt3, active compounds read low 0.644 | locus YGL086W, strain mad1, active compounds read low 0.889 | locus YHR142W, strain chs7, active compounds read low 0.857
inactive: locus YAL013W, strain DEP1, active compounds read low 0.989 | locus YAL021C, strain ccr4, active compounds read low 1 | locus YAL026C, strain drs2, active compounds read low 0.975 | locus YAL030W, strain snc1, active compounds read low 0.997 | locus YBL061C, strain skt5, active compounds read low 0.969 | locus YBR009C, strain hhf1, active compounds read low 0.966 | locus YBR021W, strain FUR4, active compounds read low 0.973 | locus YBR023C, strain chs3, active compounds read low 0.967 | locus YBR171W, strain sec66, active compounds read low 0.988 | locus YBR229C, strain ROT2, active compounds read low 0.987 | locus YBR231C, strain swc5, active compounds read low 0.989 | locus YBR279W, strain paf1, active compounds read low 1.03 | locus YCL011C, strain gbp2, active compounds read low 0.985 | locus YCL016C, strain dcc1, active compounds read low 0.994 | locus YCL029C, strain bik1, active compounds read low 0.961 | locus YCL061C, strain MRC1, active compounds read low 0.996 | locus YCL069W, strain vba3, active compounds read low 1 | locus YCR088W, strain abp1, active compounds read low 0.995 | locus YDL005C, strain med2, active compounds read low 1 | locus YDL035C, strain GPR1, active compounds read low 0.95 | locus YDL040C, strain nat1, active compounds read low 1.01 | locus YDL074C, strain BRE1, active compounds read low 0.901 | locus YDL101C, strain DUN1, active compounds read low 0.98 | locus YDL185W, strain tfp1, active compounds read low 0.943 | locus YDL192W, strain arf1, active compounds read low 0.918 | locus YDR001C, strain nth1, active compounds read low 0.994 | locus YDR069C, strain doa4, active compounds read low 0.991 | locus YDR101C, strain arx1, active compounds read low 0.925 | locus YDR137W, strain rgp1, active compounds read low 0.964 | locus YDR159W, strain sac3, active compounds read low 1.02 | locus YDR162C, strain NBP2, active compounds read low 0.993 | locus YDR195W, strain ref2 1.11 | locus YDR297W, strain sur2, active compounds read low 0.995 | locus YDR318W, strain mcm21, active compounds read low 0.962 | locus YDR334W, strain swr1, active compounds read low 1.01 | locus YDR335W, strain msn5, active compounds read low 1.02 | locus YDR388W, active compounds read low 0.973 | locus YDR502C, strain sam2, active compounds read low 0.926 | locus YEL003W, strain gim4, active compounds read low 1 | locus YEL037C, strain rad23, active compounds read low 1 | locus YEL061C, strain CIN8 (second series), active compounds read low 1.01 | locus YEL061C, strain CIN8, active compounds read low 0.992 | locus YER015W, strain faa2, active compounds read low 1 | locus YER016W, strain bim1, active compounds read low 1 | locus YER110C, active compounds read low 0.983 | locus YER111C, strain swi4, active compounds read low 1.01 | locus YER155C, strain BEM2 (second series), active compounds read low 0.936 | locus YER155C, strain BEM2, active compounds read low 0.992 | locus YER167W, strain BCK2, active compounds read low 0.984 | locus YFR010W, strain ubp6, active compounds read low 0.989 | locus YGL078C, strain dbp3, active compounds read low 0.929 | locus YGL167C, strain pmr1, active compounds read low 1 | locus YGL173C, strain kem1, active compounds read low 0.996 | locus YGL227W, strain vid30, active compounds read low 1 | locus YGL240W, strain doc1, active compounds read low 0.998 | locus YGL248W, strain PDE1, active compounds read low 0.998 | locus YGL253W, strain hxk2, active compounds read low 0.936 | locus YGR078C, strain PAC10, active compounds read low 0.982 | locus YGR135W, strain pre9, active compounds read low 0.98 | locus YGR252W, strain gcn5, active compounds read low 0.983 | locus YHR013C, strain ard1, active compounds read low 0.986 | locus YHR027C, strain rpn1, active compounds read low 0.993 | locus YHR030C, strain SLT2, active compounds read low 0.992 and 1.01 | locus YHR079C, strain IRE1 (second series), active compounds read low 0.952 | locus YHR079C, strain IRE1, active compounds read low 0.983 | locus YHR094C, strain hxt1, active compounds read low 0.977 | locus YHR129C, strain ARP1, active compounds read low 0.988 | locus YHR200W, strain rpn10, active compounds read low 0.949 | locus YIL066C, strain RNR3, active compounds read low 0.965 | locus YIL073C, strain SPO22, active compounds read low 0.941 | locus YIL125W, strain kgd1, active compounds read low 0.96 | locus YIR030C, strain dcg1, active compounds read low 0.97 | locus YJL092W, strain hpr5, active compounds read low 0.99 | locus YJL095W, strain BCK1 (second series), active compounds read low 0.997 | locus YJL095W, strain BCK1, active compounds read low 0.981 and 1.01 | locus YJL115W, strain asf1, active compounds read low 1.02 | locus YJL129C, strain trk1, active compounds read low 0.937 | locus YJL134W, strain LCB3, active compounds read low 0.992 | locus YJL154C, strain vps35, active compounds read low 1.02 | locus YJL164C, strain tpk1, active compounds read low 0.981 | locus YJL166W, strain qcr8, active compounds read low 0.973 | locus YJL168C, strain set2, active compounds read low 0.972 | locus YJL187C, strain SWE1 (second series), active compounds read low 0.975 | locus YJL187C, strain SWE1, active compounds read low 1 | locus YJR043C, strain POL32, active compounds read low 0.999

From PubChem BioAssay AID1159580 (chemical genetic matrix, 2015)
